Among the data in ChEMBL document CHEMBL4513216, “Probing the Open Global Health Chemical Diversity Library for Multistage-Active Starting Points for Next-Generation Antimalarials” (ACS Infect Dis, 2020) are INHIBITION values, retold here.

The structures appear in SMILES notation. In all, about 69,000 compounds went through this assay and about 8,600 (12%) showed an effect of 50% or more. The full list was thinned out, with strong results kept by preference.

The test system of the experiment is Plasmodium berghei. The experiment can be described thus: Screen against P. berghei liver stage (PbLuc), transformed with Luciferase, at 10uM. Conditions: tested at 10 uM. In kind it is functional, HepG2.
As to `CCC(CO)N(C/C(C)=C/c1ccco1)Cc1ccccn1` (configuration not stated), the INHIBITION is given as 8.64%.
Turning to `CCCC1CCCN(C(=O)Nc2cccnc2OC)CC1` (configuration not stated), the INHIBITION is 81.6%.
Next, `CCOc1ccc(C#N)cc1NCC(=O)NC(=O)NC`: 2.3%.
Next, `Cc1c(COC(C)C)cccc1NC(=O)N1CCCC(CO)C1` (configuration not stated): 49.1%; `CCCc1noc(CN2CCOCC2C)n1` (configuration not stated): 65.6%.
Next, `CCN(Cc1cccc(F)c1)Cn1nc(C)c2c(C)onc2c1=O`: 11.4%; `CCC(CNC(=O)c1ccccn1)N1CCc2ccccc2C1` (configuration not stated): 40.5%.
As to `Cc1nnsc1-c1nnc2sc(C3CCC3)nn12`, the INHIBITION is -13.1%.
As for `CN(C)C(=O)CN1CCC2(CCN(C(=O)N3CCCC3)CC2)C1=O`, the INHIBITION amounted to 54.3%.
Next, `COC(=O)C(C)(C)NC(=O)C1CC(=O)N(CC(F)(F)F)C1` (configuration not stated): -28.7%; `CNC(=O)C1CN(C(=O)c2cccnc2)CCN(S(C)(=O)=O)C1` (configuration not stated): 9.25%.
As to `O=C(NC1CCC(O)CC1)c1ccc2nc(-c3ccc(F)cc3)cn2c1` (configuration not stated), the INHIBITION stood at 35.5%.
Next, `CCC(C)C(=O)NCc1cccc(OCCN(C)C2CCOCC2)c1` (configuration not stated): 39.5%; `CC(C)c1ccc(S(=O)(=O)NC2(CC(N)=O)CCC2)cc1`: 37.7%; `CC1=NN(c2ccc(C(=O)OCCNC(=O)c3ccncc3)cc2)CC1`: -17.8%.
For `c1cc(COC[C@]23COC[C@H]2CN(Cc2ccncc2)C3)ccn1`, the INHIBITION was determined as 43.9%.
Consider `O=C(c1ccc2c(c1)OCCCO2)N1CCCC(n2ccnc2)C1` (configuration not stated), for which the INHIBITION is 42%.
The figure for `CN1C[C@@H]2CN(C(=O)NCc3ccccc3)CCC[C@]2(C(=O)O)C1` is 5.63%.
Turning to `COC(=O)c1cc(NCc2cscn2)ccc1C`, the INHIBITION was 11.9%.
As to `CCOc1ccc(Cl)c(C(=O)NC)n1`, the INHIBITION is recorded as 49%.
Next, `COc1ccc(Cl)cc1-n1cnc(CCNC(C)=O)c1`: 71.5%; `COCC(C)NC(=O)c1cncc(Br)c1` (configuration not stated): -26.4%; `COc1ccc(Cn2ccnc2)cc1F`: -20.7%.
The figure for `O=C(NC1CCc2nccn2C1)c1ccc(NC2CC2)nc1` (configuration not stated) is 7.58%.
Next, `COCc1nc(CNc2cccc(-c3ncon3)c2)cs1`: -42.1%.
For `O=C(CCNC(=O)c1ccoc1)Nc1ccccc1F`, the INHIBITION stood at 21.9%.
As for `CC(C)Cc1nc(CN2CCN(CC(O)c3ccccc3)CC2)no1` (configuration not stated), the INHIBITION is recorded as 23.5%.
Next, `Cc1ccccc1CS(=O)(=O)Cc1nc(C2CC2)no1`: 9.16%; `N#Cc1cc(F)c(NCc2ccc(F)cc2)c(F)c1`: 51.7%; `Cc1csc(C(=O)NCCN2CCC(c3cccs3)CC2)c1`: 68.2%.
The figure for `c1cnc2c(CN3CCCCC3c3ccncn3)cnn2c1` (configuration not stated) is 16.5%; for `c1cc(CO[C@H]2CC[C@H]3[C@H]2OCCN3Cc2nccs2)ccn1` it is 84.7%; for `Cc1cccnc1N1CCN(C(=O)C(C)n2ccnc2C(C)C)CC1` (configuration not stated) it is 17.9%.
The figure for `COc1ccc2c(c1)CCCN(C(C)C(=O)NC(C)C)C2` (configuration not stated) is -9.87%; for `CCc1cnc(CCNS(C)(=O)=O)s1` it is 48.3%.
For `Cn1cc(C2CC(=O)NC23CCN(C(=O)Cc2ccccn2)CC3)cn1` (configuration not stated), the INHIBITION is reported as -7.29%.
Next, `COc1ccc(-c2cc(C3(O)CCN(C)CC3)on2)cc1`: 19.3%; `c1ccc(CN2CCc3ncnc(C4CCOC4)c3CC2)nc1` (configuration not stated): 33%; `O=C(NCCNc1ncccn1)C1CC(=O)N(CC(F)(F)F)C1` (configuration not stated): 19.5%.
For `CCC(C)N(Cc1ccsc1)C(=O)c1ccc(CO)cc1` (configuration not stated), the INHIBITION is on record as 2.7%.
With `COCC(=O)N1CCO[C@H]2[C@H](OC)CC[C@@H]21`, the INHIBITION is given as 50%.
The figure for `COc1ccc(Cn2cc(C(C)O)nn2)cc1` (configuration not stated) is 19.9%; for `OCc1cn(Cc2cccc(C(F)(F)F)c2)nn1` it is -5.1%.
Next, `CN(Cc1ccccc1)c1cnn(CC2CCCCO2)c(=O)c1` (configuration not stated): 28.2%; `CC1CN(C)CCN1C(=O)c1ccn(-c2cccc(Cl)c2)n1` (configuration not stated): 10%; `Cn1ncc(NC(=O)Cn2cc(-c3ccc(F)cn3)cn2)n1`: 77.9%.
Take `CC(=O)N[C@@H]1CN(C(=O)c2ccc[nH]2)C[C@H]1c1ccc(C)o1`: the INHIBITION was found to be 45.1%.
Next, `CNC(=O)c1cn[nH]c1C1CCN(Cc2ccccc2F)C1` (configuration not stated): -10.5%; `CN(Cc1ccccc1)c1ncccc1CNC1CCSCC1`: 51.8%.
The figure for `Cc1cnn(CCNCC(=O)NCc2ccccc2)c1` is 18.4%; for `CCn1c(=O)c2cc(S(N)(=O)=O)ccc2n(CC)c1=O` it is 2.84%.
The figure for `COc1ccc2[nH]cc(C3CCN(CCC(N)=O)CC3)c2c1` is 36.6%.
